Measurements taken from PubChem BioAssay AID1159580 (chemical genetic matrix, 2015).
The whole screen tested about 5,500 compounds, of which about 2,000 (36%) were called active. Another 18% or so got no clear call; they are omitted. Rule as the data show it: active = normalized growth mostly below about 0.91 (no sharp cut-off); inconclusive = no clear call, values can overlap the other calls; inactive = mostly above about 0.92. The list shows a part of the results.

Experiment: chemical genetic growth profiling, strain panel (AID 1159580);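 also: tested at 20 µM; growth read once vehicle control cultures reached saturation at 30 °C; 1 = growth at the plate median or of vehicle wells; lower values mean less growth of the strain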
Settings: S. cerevisiae deletion strains, growth OD
[1] = locus YDL101C, strain DUN1, active compounds read low
[2] = locus YHR030C, strain SLT2, active compounds read low

Measured: normalized growth

c1ccc(-c2nc(-c3cccs3)cs2)cc1
inactive: [1] 0.988 | locus YDR150W, strain NUM1, active compounds read low 0.939 | locus YJR043C, strain POL32, active compounds read low 0.973 | locus YMR263W, strain SAP30, active compounds read low 0.931 | locus YNL153C, strain GIM3, active compounds read low 0.983
active: locus YAL013W, strain DEP1, active compounds read low 0.916 | locus YBR229C, strain ROT2, active compounds read low 0.877 | locus YCL061C, strain MRC1, active compounds read low 0.895 | locus YEL061C, strain CIN8, active compounds read low 0.838 | locus YGR078C, strain PAC10, active compounds read low 0.88 | [2] 0.166 | locus YHR087W, strain rtc3, active compounds read low 0.744 | locus YJR075W, strain HOC1, active compounds read low 0.707 | locus YLR039C, strain RIC1, active compounds read low 0.273 | locus YLR058C, strain SHM2 (second series), active compounds read low 0.859 | locus YLR085C, strain ARP6, active compounds read low 0.408 | locus YLR262C, strain YPT6, active compounds read low 0.274 | locus YML094W, strain GIM5, active compounds read low 0.866 | locus YMR219W, strain ESC1, active compounds read low 0.919 | locus YNL298W, strain CLA4 (second series), active compounds read low 0.714 | locus YNL322C, strain KRE1, active compounds read low 0.914 | locus YNR030W, strain Alg12, active compounds read low 0.693 | locus YPL055C, strain LGE1, active compounds read low 0.768 | locus YPL241C, strain CIN2, active compounds read low 0.813 | locus YPR135W, strain CTF4, active compounds read low 0.341

Cc1ccc(-c2csc(-c3ccncc3)n2)cc1
active: locus YAR019C, strain CDC15, active compounds read low 0.888 | [1] 0.912 | locus YDL132W, strain cdc53, active compounds read low 0.891 | locus YDR477W, strain SNF1, active compounds read low 0.68 | locus YER123W, strain YCK3, active compounds read low 0.615 | locus YER133W, strain GLC7, active compounds read low 0.661 | locus YFR028C, strain CDC14, active compounds read low 0.89 | locus YGR092W, strain DBF2, active compounds read low 0.441 | [2] 0.423 | locus YJL095W, strain BCK1, active compounds read low 0.374 | locus YKL193C, strain SDS22, active compounds read low 0.879 | locus YLR113W, strain HOG1, active compounds read low 0.653 | locus YMR277W, strain FCP1, active compounds read low 0.865 | locus YOL078W, strain AVO1, active compounds read low 0.866 | locus YPL031C, strain PHO85, active compounds read low 0.649 | locus YPL204W, strain HRR25, active compounds read low 0.618 | locus YPL256C, strain CLN2, active compounds read low 0.697 | strain TSCII, active compounds read low 0.873
inactive: locus YBL105C, strain PKC1, active compounds read low 0.928 | locus YBR135W, strain CKS1, active compounds read low 0.903 | locus YBR136W, strain MEC1, active compounds read low 0.912 | locus YBR160W, strain CDC28, active compounds read low 0.909 | locus YDL017W, strain CDC7, active compounds read low 0.922 | locus YDL028C, strain MPS1, active compounds read low 0.898 | locus YDL108W, strain KIN28, active compounds read low 0.914 | locus YDL214C, strain PRR2, active compounds read low 0.781 | locus YDR052C, strain DBF4, active compounds read low 0.938 | locus YDR054C, strain cdc34, active compounds read low 0.879 | locus YDR226W, strain ADK1, active compounds read low 0.905 | locus YFL009W, strain cdc4, active compounds read low 0.89 | locus YFL029C, strain CAK1, active compounds read low 0.89 | locus YFR003C, strain YPI1, active compounds read low 0.921 | locus YFR019W, strain FAB1, active compounds read low 0.859 | locus YGR040W, strain KSS1, active compounds read low 0.718 | locus YGR052W, strain FMP48, active compounds read low 0.717 | locus YHR079C, strain IRE1, active compounds read low 0.674 | locus YHR082C, strain KSP1, active compounds read low 0.747 | locus YHR205W, strain SCH9, active compounds read low 0.72 | locus YIL147C, strain SLN1, active compounds read low 0.915 | locus YJL128C, strain PBS2, active compounds read low 0.919 | locus YJL157C, strain FAR1, active compounds read low 0.764 | locus YJR016C, strain ILV3, active compounds read low 0.922 | locus YJR066W, strain TOR1 (second series), active compounds read low 0.753 | locus YJR066W, strain TOR1, active compounds read low 0.53 | locus YKL048C, strain ELM1, active compounds read low 0.928 | locus YKL067W, strain YNK1, active compounds read low 0.758 | locus YKL101W, strain HSL1, active compounds read low 0.872 | locus YKL203C, strain TOR2, active compounds read low 0.782 | locus YLR133W, strain CKI1, active compounds read low 0.837 | locus YLR403W, strain SFP1, active compounds read low 0.706 | locus YML070W, strain DAK1, active compounds read low 0.788 | locus YMR001C, strain CDC5, active compounds read low 0.91 | locus YMR205C, strain PFK2 (second series), active compounds read low 0.771 | locus YNL006W, strain LST8, active compounds read low 0.925 | locus YNL020C, strain ARK1, active compounds read low 0.842 | locus YNL161W, strain CBK1, active compounds read low 0.909 | locus YNL183C, strain NPR1, active compounds read low 0.672 | locus YNL207W, strain RIO2, active compounds read low 0.905 | locus YNL222W, strain SSU72, active compounds read low 0.897 | locus YNL307C, strain MCK1 (second series), active compounds read low 0.773 | locus YOL136C, strain PFK27, active compounds read low 0.814 | locus YOR061W, strain CKA2, active compounds read low 0.89 | locus YOR119C, strain RIO1, active compounds read low 0.719 | locus YOR231W, strain MKK1, active compounds read low 0.691 | locus YOR329C, strain SCD5, active compounds read low 0.92 | locus YPL153C, strain RAD53, active compounds read low 0.688 | locus YPL209C, strain IPL1, active compounds read low 0.913 | locus YPR025C, strain CCL1, active compounds read low 0.914 | locus YPR106W, strain ISR1, active compounds read low 0.924 | locus YPR111W, strain DBF20, active compounds read low 0.902 | strain NNK1, active compounds read low 0.911
